# According to PubChem BioAssay AID1259370 (Center for Chemical Genomics, University of Michigan, 2018):
# In all, about 94,000 compounds went through this assay and about 680 (0.72%) were called active. Cut-off read from the data, not from the text of the source: active = z-score above about 3.2; inactive = the rest. Shown is part of a subset that was picked to be rich in actives.
# Biological target: M-phase inducer phosphatase 2 (Homo sapiens) + Cyclin-dependent kinase 2 (Homo sapiens) + Cyclin-A2 (Homo sapiens) (UniProt P30305+P24941+P20248)
# Experiment: primary biochemical HTRF screen for blockers of M-phase inducer phosphatase 2 binding to CDK2/cyclin A (AID 1259370)
# Settings: HTRF CDC25B-CDK2/CyclinA binding, anti-His/anti-Flag; active compounds read high
row,Compound,z-score
1,CCOC(=O)N1CCC(C(N)=O)CC1,-0.86 (inactive)
2,Cn1c(=O)c2c(ncn2CC(=O)NCC2CCCO2)n(C)c1=O (stereo not given),-1.02 (inactive)
3,COc1ccc(OC)c(C2CC(=O)N3CN(c4ccccc4OC)CSC3=C2C#N)c1 (stereo not given),3.41 (active)
4,S=C(Nc1cccnc1)N1CCCN(Cc2ccc(Cl)cc2Cl)CC1,12 (active)
5,CCCCc1c(O)nc(SCC(=O)NCc2ccco2)[nH]c1=O,4.39 (active)
6,CCSc1nc2c(c(=O)[nH]1)C(c1ccc(OC)c(Br)c1)CC(=O)N2 (stereo not given),-0.2 (inactive)
7,CCOc1ccc(C2CC(=O)N3CN(c4ccc(OC)cc4OC)CSC3=C2C#N)cc1OC (stereo not given),3.34 (active)
8,COc1cccc(CC2C(=O)Nc3ccccc32)c1OC (stereo not given),-0.98 (inactive)
9,COc1ccc(N2CSC3=C(C#N)C(c4cccc(Br)c4)CC(=O)N3C2)cc1 (stereo not given),4.67 (active)
10,CC(C)CCNC(=O)C1CCC(CNc2c(N3CCC(C)CC3)c(=O)c2=O)CC1 (stereo not given),-0.9 (inactive)
11,O=C(NCCN1CCOCC1)c1nnc(CS(=O)(=O)c2ccccc2)o1,-1.86 (inactive)
12,C=CCN1C=C(OC(=O)COc2ccccc2)c2ccccc2S1(=O)=O,-2.21 (inactive)
13,Cc1cccc(N2CSC3=C(C#N)C(c4ccccc4C)CC(=O)N3C2)c1 (stereo not given),3.61 (active)
14,O=C(NC1CCc2ccccc21)c1cc2c(s1)CCC2 (stereo not given),-1.04 (inactive)
15,CCOc1ccccc1Nc1nc2ccc(Cl)cc2n2nnnc12,-2.08 (inactive)
16,CCC1(C)Cc2ccccc2-c2[nH]c(=O)n(-c3ccccc3)c(=O)c21 (stereo not given),-2.42 (inactive)
17,C=CCN(Cc1nc(-c2ccc(C)cc2)no1)S(=O)(=O)c1ccc(Br)cc1,-1.17 (inactive)
18,COc1ccc(OC)c(C2C(C#N)=C3N=C(N)c4ccccc4N3C3=C2C(=O)CCC3)c1 (stereo not given),0.51 (inactive)
19,CC(C)S(=O)(=O)c1cscc1N/C=C(/C#N)C(=O)C1CC1,0.29 (inactive)
20,Cc1ccccc1NC(=O)NCc1ccco1,-0.44 (inactive)
21,O=C(COc1ccc2c3c(c(=O)oc2c1)CCC3)OC1CCCCC1,-1.13 (inactive)
22,CC(c1ccccc1)N1CSC2=C(C#N)C(c3ccc(Cl)cc3)CC(=O)N2C1 (stereo not given),1.37 (inactive)
23,COc1cccc(C2CC(=O)N3CN(c4ccc(Br)cc4)CSC3=C2C#N)c1 (stereo not given),7.44 (active)
24,COCCOC(=O)C1=C(C)NC2=C(C(=O)C(C(=O)OC)C(C)C2)C1c1cccc(Br)c1 (stereo not given),-0.35 (inactive)
25,CC1=C(c2cccc(Br)c2)S(=O)(=O)N=C1Nc1ccccc1C,-2.29 (inactive)
26,CCOC(=O)c1sc2nc3c(c(-c4ccco4)c2c1N)CCC3,-2.78 (inactive)
27,CC(C)CNc1cc(N2CCN(C)CC2)c2noc3c2c1C(=O)c1ccccc1-3,-2.89 (inactive)

row,Compound,z-score
1,COc1ccccc1N1C(=O)C2C(c3ccccc3C)OC3(C(=O)c4ccccc4C3=O)C2C1=O (stereo not given),0.1 (inactive)
2,CCn1c(SCC(=O)Nc2c(C)cc(C)cc2C)nc2c(c1=O)SCC2,-0.71 (inactive)
3,N#Cc1c(-c2ccco2)cc(-c2ccc(Br)cc2)nc1N,-0.1 (inactive)
4,COc1cc(C2CC(=O)N3CN(c4ccc(Br)cc4)CSC3=C2C#N)ccc1O (stereo not given),0.91 (inactive)
5,O=C1c2cccc3cccc(c23)C(=O)N1c1cccc(O)c1,-0.15 (inactive)
6,O=C1c2ccccc2C(Nc2ccc3c(c2)OCCO3)N1c1ccc(Cl)cc1 (stereo not given),1.04 (inactive)
7,CCCc1nc2sc3c(OCC)ncnc3c2c2c1COC(C)(C)C2,0.03 (inactive)
8,Cc1ccc(CSc2nc(-c3ccccc3)c(C#N)c(=O)[nH]2)cc1,-0.77 (inactive)
9,CCOC(=O)C1=C(C)NC2=C(C(=O)c3ccccc32)C1c1ccc(OC(=O)c2ccccc2)cc1 (stereo not given),11.9 (active)
10,CC1CCCC(NC(=O)c2cc3c(s2)-c2ccccc2OC3)C1C (stereo not given),-0.62 (inactive)
11,N#Cc1c(N)nc2c(c1-c1ccco1)CCCC2,19.4 (active)
12,Cc1cc(C)cc(Nc2nccc(=O)[nH]2)c1,-2.01 (inactive)
13,O=c1c2cccnc2n(Cc2ccc(F)cc2)c(=O)n1Cc1ccco1,0.9 (inactive)
14,C=CCN1C(=O)/C(=C/c2ccc(OC(=O)C34CC5CC(CC(C5)C3)C4)c(OC)c2)SC1=S,-2.28 (inactive)
15,O=C1CC(c2ccccc2)Sc2nc(-c3ccccc3)nn21 (stereo not given),-0.15 (inactive)
16,N#Cc1c(-c2ccccc2)nc(SCCCCOc2ccc(Cl)cc2)[nH]c1=O,4.75 (active)
17,Cc1c(C=O)c(=O)oc2c3c4c(cc12)CCCN4CCC3,16.4 (active)
18,Cc1cc(OCC(=O)Oc2ccc(-n3cnnn3)cc2)cc(C)c1Cl,0 (inactive)
19,CCOCCOC(=O)C1=C(C)NC2=C(C(=O)CCC2)C1c1ccc(OC(C)=O)cc1 (stereo not given),-0.12 (inactive)
20,Cc1c(C)c2cc3c4c(oc3c(C)c2oc1=O)CCCC4,0.16 (inactive)
21,CN(Cc1ccccc1)c1oc(-c2ccc(COc3ccccc3)o2)nc1C#N,1.1 (inactive)
22,CCOc1ccc(-c2cc(O)cc3sc(=O)oc23)cc1,-1.8 (inactive)
23,CC(C)n1c(=O)c2c3c(sc2n(Cc2ccccc2)c1=O)COC(C)(C)C3,-1.8 (inactive)
24,ONC(=Nc1ccc2c(c1)OCO2)C(=Nc1ccc2c(c1)OCO2)NO,20.3 (active)
25,CCOC(=O)C(Sc1nc(N2CCOCC2)c2c(c1C#N)CC(C)(C)OC2)c1ccccc1 (stereo not given),-1.85 (inactive)
26,Cn1c(=O)c2c(c3ccccc31)OC(=O)CC2c1ccc(Br)cc1 (stereo not given),-0.71 (inactive)
27,COc1ccc(C(=O)CC2(O)C(=O)N(C(C)C)c3ccccc32)c(OC)c1 (stereo not given),-1 (inactive)

row,Compound,z-score
1,Cc1cc(C(=O)O)c2cc(Br)ccc2n1,-1.02 (inactive)
2,COc1cccc(OCC(O)Cn2c[n+](C)c3cc(C)c(C)cc32)c1 (stereo not given),0.54 (inactive)
3,O=C(CN1CCN(c2ccccn2)CC1)c1ccc2c(c1)CCN2,-2.4 (inactive)
4,CCN(CC)S(=O)(=O)c1nnc(NC(=O)C(C)C)s1,-1.69 (inactive)
5,Cc1cccc2c1Oc1nc(-c3ccccc3O)[nH]c(=O)c1C2,-0.22 (inactive)
6,Cc1ccc(C)c(C(=O)CSc2n[nH]c(-c3ccco3)n2)c1,8.74 (active)
7,Cc1cccn2c(=O)c3cc(C(=O)NCc4cccs4)n(C)c3nc12,-2.17 (inactive)
8,CSC1=C(C#N)C(c2ccccc2C)CC(=O)N1 (stereo not given),-0.39 (inactive)
9,Cc1ccccc1-c1noc(-c2ccc(F)cc2)n1,-0.49 (inactive)
10,O=C(OCC1CCCO1)c1c(-c2ccccc2)c(-c2ccccc2)n[nH]c1=O (stereo not given),-1.18 (inactive)
11,C=CCOc1cccc(C2c3c(oc4ccc(Cl)cc4c3=O)C(=O)N2CCCN2CCOCC2)c1 (stereo not given),-1.86 (inactive)
12,C=C1c2cc(OCC)ccc2NC(=O)N1c1ccc(Cl)cc1,-0.12 (inactive)
13,CCOC(=O)Cc1nnc2c(Nc3cccc(Br)c3)nc3nonc3n12,-0.4 (inactive)
14,Cc1nc2sc(C(c3cccc(Cl)c3)N3CCN(c4ccccc4)CC3)c(O)n2n1 (stereo not given),-0.28 (inactive)
15,Cc1nc2c3ccccc3n3c(CCCC(=O)N4CCC(C(N)=O)CC4)nnc3n2n1,0.97 (inactive)
16,CCOC(=O)N1CCN(S(=O)(=O)c2ccc(-n3cnnn3)cc2)CC1,-0.58 (inactive)
17,CCc1cccc(-n2nnc(S(=O)(=O)c3ccc(C)cc3)c2C)c1,-0.89 (inactive)
18,COc1ccc(OC)c(C2CC(=O)N3CN(Cc4ccco4)CSC3=C2C#N)c1 (stereo not given),-3.58 (inactive)
19,COc1cccc([C@@H]2Nc3ccc(S(=O)(=O)Nc4ccccc4)cc3[C@@H]3C=CC[C@@H]32)c1,-1.16 (inactive)
20,O=C(CC1Oc2ccccc2NC1=O)NCc1ccco1 (stereo not given),-1.29 (inactive)
21,CC(C)c1ccc(C2c3c([nH][nH]c3=O)CC(C)(O)C2C(=O)OCc2ccccc2)cc1 (stereo not given),-1.98 (inactive)
22,O=C(Nc1ccccc1)N1CCN(Cc2ccccc2)CC1,4.1 (inactive)
23,CC1=C(C(=O)OCC2CCCO2)C(c2cccc(Cl)c2)C2=C(CC(c3cccs3)CC2=O)N1 (stereo not given),-0.95 (inactive)
24,Cc1ccc(S(=O)(=O)c2nc(S(C)(=O)=O)sc2N2CCN(CCO)CC2)cc1,-2 (inactive)
25,COc1ccc(C(=O)Oc2ccc3c(c2)oc(=O)c2ccccc23)cc1,-0.65 (inactive)
26,O=C(CSc1ccc(-c2cccs2)nn1)N1CCCc2ccccc21,-0.97 (inactive)
